Neddyl block = cullin neddylation inhibition. P61081+Q13564. TR-FRET cullin neddylation, biochemical. inhibition, % at 25 µM. hit rate 0.58% among 360,000. AID 651699; in the data active means inhibition above about 36%
Bfl-1 A1 inh = inhibitors of the anti-apoptotic protein A1, read as caspase activation; hit rate 0.066% among 330,000; AID 2462; MEF A1-2A-BIM cells, Caspase-Glo 3/7 luminescence, 3 h; percent of clofoctol response, vehicle zero; caspase activation, % (no concentration beside the values);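 active means over half of replicate activation scores above 10%, or exactly half above 10 with the replicate mean above 10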
INS-1E GSIS act = primary screen for activators of insulin secretion dependent on glucose, INS-1E cells, GLuc reporter luminescence; activation, % at 16.6 µM; INS-1E GLuc reporter insulin secretion, 2-3 h; hit rate 0.61% among 370,000;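 active means lowest replicate activation of at least 40%, so every replicate reaches that level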;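 further: 0% = median of neutral control wells and 100% = median of IBMX positive control wells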
dFosB act-1 = enhances mouse delta FosB homodimer DNA binding; purified delta FosB, TAMRA-CDK5 oligo fluorescence polarization; percent of positive-control signal above neutral wells; activation, % at 25 µM; hit rate 0.99% among 340,000;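 active means mean activation above about 17%, with every replicate also reaching it, limit read from the data, passing the limit was not always enough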
Target sequence (P13346 whole entry, looked up): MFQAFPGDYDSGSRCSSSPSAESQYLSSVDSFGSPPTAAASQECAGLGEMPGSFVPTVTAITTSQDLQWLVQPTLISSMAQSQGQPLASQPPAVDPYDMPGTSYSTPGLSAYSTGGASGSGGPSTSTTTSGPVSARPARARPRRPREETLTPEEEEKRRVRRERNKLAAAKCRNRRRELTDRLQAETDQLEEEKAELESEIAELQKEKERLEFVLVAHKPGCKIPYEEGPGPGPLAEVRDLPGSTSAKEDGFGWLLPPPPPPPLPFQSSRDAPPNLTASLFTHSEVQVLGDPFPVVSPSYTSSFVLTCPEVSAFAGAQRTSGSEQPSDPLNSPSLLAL
Vif imaging = blocks HIV Vif function; HEK293T cells, Vif self-association by quenched fluorescence, imaging, 24 h; inhibition, % at 7.49 µM; hit rate 0.35% among 340,000; AID 602346; in the data active means inhibition above about 50%, passing the limit was not always enough
dFosB act-2 = activators of mouse delta FosB homodimer DNA binding | shares compounds with dFosB act-1 | purified delta FosB, TAMRA-CDK5 oligo fluorescence polarization; normalised: neutral wells 0, positive control 100 | activation, % at 24.9 µM | 2,400 tested, under 10 active;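 active means highest replicate activation at or above 34% and every replicate reaching that threshold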;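 further: higher polarization means more probe DNA bound by delta FosB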
* marks the source's active call; other numbers are inactive results; . = no result shown. This is a sample that favours compounds with a hit; in the whole collection about 1.9% have one here.

SMILES	Neddyl block	Bfl-1 A1 inh	INS-1E GSIS act	dFosB act-1	Vif imaging	dFosB act-2
Cc1cc(C)c(NC(=O)CSCc2nc3sc(C)c(C)c3c(=O)[nH]2)c(Cl)c1	12.5	1.2	8.8	31.5*	37.6	0.7
CN(C)CCN(C(=O)CN1C(=O)c2ccccc2C1=O)c1nc2cc3c(cc2s1)OCO3	-20.1	0.9	24.8	37.7*	-1.4	4.4
O=C(N/N=C/c1cccc(O)c1)c1cc(-c2ccccc2)nc2ccccc12	-10.7	0.2	-2.2	-13.4	3.7	.
Cc1ccc(C(C(=O)NC2CCCCC2)N(CCCN2CCOCC2)C(=O)c2snc(C(N)=O)c2N)cc1 (stereo not drawn)	27.9	-0.5	-3.0	-7.2	1.5	.
O=C(CSc1ncnc2[nH]ncc12)Nc1nc(-c2ccc(F)c(F)c2)cs1	-5.1	0.2	0.6	33.1*	-14.4	-0.6
CC(C)CN(C(=O)COC(=O)Cc1ccc(Cl)cc1)c1c(N)n(Cc2ccccc2)c(=O)[nH]c1=O	11.8	0.0	9.1	-1.6	-3.0	.
COc1ccccc1CNC(=O)C[C@H]1C[C@H]2c3cc(NS(C)(=O)=O)ccc3O[C@H]2[C@@H](CO)O1	.	.	5.1	.	.	.
NC(N)=NS(=O)(=O)c1ccc(NC(=S)NC(=O)/C=C/c2ccccc2)cc1	0.4	-0.3	.	22.2*	-3.3	2.7
C[C@@H]1CN([C@@H](C)CO)C(=O)c2cc(NC(=O)c3ccncc3)ccc2O[C@H]1CN(C)Cc1ccc(Oc2ccccc2)cc1	.	.	-13.1	.	.	.
COCC#Cc1ccc2c(c1)O[C@@H](CN(C)C(=O)c1ccccc1)[C@H](C)CN([C@@H](C)CO)S2(=O)=O	.	.	-0.2	.	.	.
CCOc1cccc(-c2cc(C(=O)N/N=C/c3ccc(OC)c(CN4CCOCC4)c3)c3ccccc3n2)c1	18.2	0.2	-1.5	38.8*	-2.9	3.2
CO[C@H]1CN(C)C(=O)c2cc(NS(=O)(=O)CC(F)(F)F)ccc2OC[C@@H](C)N(C(=O)NC(C)C)C[C@H]1C	.	.	10.5	.	.	.
O=C(Nc1cccc2nsnc12)c1ccc(F)cc1	34.6	-2.0	.	-4.0	-11.5	.
O=c1cc(/N=C/c2coc3c(ccc4ccccc43)c2=O)[nH]c(=S)[nH]1	-18.1	-0.3	1.9	43.3*	-1.6	-1.2
C[C@@H](NC(=O)C[C@H]1C=C[C@H](NS(=O)(=O)c2cccc(F)c2)[C@@H](CO)O1)c1ccccc1	.	.	1.1	.	.	.
O=C1NC(=O)C(c2ccccc2)(C2CCCC2)N1 (stereo not drawn)	8.4	.	-6.5	-3.8	3.5	.
CO[C@H]1CN(C)C(=O)c2cc(NC(C)=O)ccc2OC[C@H](C)N(Cc2ccccn2)C[C@@H]1C	.	.	4.8	.	.	.
CCOC(=O)Cn1c(=NC(=O)CSC(C)=O)sc2cc(OC)ccc21	-172.0	-0.1	.	-4.2	11.9	.
O=C(Nc1cc(Br)ccc1O)c1cc(-c2cccs2)on1	3.0	-0.3	41.4	49.0*	24.5	-4.2
O=C(CSc1nc2ccccc2c(=O)n1-c1ccc(Cl)cc1)c1ccco1	-10.0	0.1	.	52.8*	39.2	3.2
Cc1ccc(OCCCCCCN2CCNCC2)c(Br)c1	10.0	1.1	54.9	22.5*	24.5	-2.0
COc1ccccc1-c1nnc(NC(=O)c2ccc3c(c2)OCO3)s1	-19.0	0.7	3.0	59.2*	2.5	1.8
C[C@H](CO)N1C[C@H](C)[C@H](CN(C)Cc2ccc(C(=O)Nc3ccccc3N)cc2)Oc2ccc(NC(=O)CCC(F)(F)F)cc2C1=O	.	.	16.3	.	.	.
CCCC#Cc1ccc([C@@H]2[C@@H](CO)N3C(=O)CN(C(=O)Nc4ccccc4)C[C@H]23)cc1	.	.	-15.8	.	.	.
Cc1cc(C)c2c(N)c(C(=O)c3ccc(Cl)c(Cl)c3)sc2n1	10.5	0.9	7.4	36.7*	-7.6	3.6
SMILES	Neddyl block	Bfl-1 A1 inh	INS-1E GSIS act	dFosB act-1	Vif imaging	dFosB act-2
O=C(Nc1ccc2oc(-c3ccncc3)nc2c1)c1ccc(F)cc1	.	0.5	0.2	35.5*	-4.5	2.8
O=C(CCCCC(=O)NN=Cc1ccc(Cl)cc1)NN=Cc1ccc(Cl)cc1	-4.2	.	6.7	25.4*	9.5	1.4
CC(C)CN(C(=O)COC(=O)/C=C/c1cccs1)c1c(N)n(Cc2ccccc2)c(=O)[nH]c1=O	7.8	0.4	43.7*	33.7*	9.6	2.7
COc1ccc(NC(=O)N(C)C[C@H]2OCCCC[C@@H](C)Oc3ccc(NS(=O)(=O)c4ccccc4)cc3C(=O)N([C@H](C)CO)C[C@@H]2C)cc1	.	.	0.6	.	.	.
C[C@@H]1CN([C@H](C)CO)C(=O)c2cc(C#CC3(O)CCCC3)cnc2O[C@@H]1CN(C)C(=O)C1CC1	.	.	11.0	.	.	.
Cc1cccc(S(=O)(=O)N2CCCCN3[C@H](CO)[C@@H](c4ccc(C#CC(C)C)cc4)[C@@H]3C2)c1	.	.	-4.3	.	.	.
CC(C)NC(=O)N(C)C[C@@H]1Oc2ccc(NS(=O)(=O)c3cn(C)cn3)cc2CC(=O)N([C@@H](C)CO)C[C@@H]1C	.	.	16.8	.	.	.
COc1cccc(NC(=O)CCCn2c(=S)[nH]c3ccccc3c2=O)c1	-0.9	0.5	.	-10.8	1.9	.
CCCn1c(N)c(N(CCOC)C(=O)c2ccc(-c3ccc(Cl)cc3)o2)c(=O)[nH]c1=O	-0.5	-0.7	3.7	-5.1	2.6	.
COc1ccc(Cl)cc1NC(=O)c1nnn(CC(=O)Nc2ccc(OC)c(OC)c2)c1N	33.5	0.3	14.0	93.8*	-2.5	1.6
CCCCN(C(=O)CSc1nn(-c2ccc(F)cc2)c(=S)s1)c1c(N)n(CCCC)c(=O)[nH]c1=O	16.7	0.8	-23.3	-3.4	7.8	.
O=C(CSc1nc2c([nH]c3ccccc32)c(=O)n1-c1cccc(Cl)c1)N1CCOCC1	-14.3	-0.3	-4.1	54.8*	.	3.9
C[C@@H]1CN([C@H](C)CO)C(=O)Cc2cc(NC(=O)CCN3CCOCC3)ccc2O[C@H]1CN(C)S(=O)(=O)c1cn(C)cn1	.	.	0.9	.	.	.
O=C(Nc1ccccc1)c1nc[nH]c1C(=O)NCCNC(=O)c1[nH]cnc1C(=O)Nc1ccccc1	4.6	-0.9	.	36.7*	-1.4	4.8
N#Cc1ccc(C23CC4(C2)[C@H](CN(CC2CCCCC2)[C@@H]4c2ccccc2)C3c2ccc(Cl)nc2)cc1 (stereo partly drawn)	-3.1	-0.8	8.0	24.8*	1.8	-0.5
O=C(NNC(=O)c1cc2ccccc2cc1O)Nc1ccc(F)cc1F	21.7	0.9	7.0	30.0*	-4.0	-9.7
COc1ccc2c3c(n(C)c2c1)[C@@H](CO)N(S(C)(=O)=O)CC31CN(C(=O)c2ccccn2)C1	.	.	2.7	.	.	.
COc1cccc(NC(=O)c2cc(C(=O)Nc3cccc(OC)c3)n(C)n2)c1	16.4	0.2	-32.4	4.4	50.0	.
S=C(NC1CCCCC1)N1CCc2ccccc2C1	-1.6	1.1	-18.8	-0.7	-10.6	.
COc1ccc(NC(=O)Cn2nnc(C(=O)Nc3ccc(F)c(Cl)c3)c2N)cc1	16.7	-0.1	-0.4	32.4*	-7.0	3.8
CC(C)N(C[C@H]1[C@H](c2ccccc2)[C@@H](CO)N1S(C)(=O)=O)C(=O)CN(C)C	.	.	6.1	.	.	.

Assay outcomes (PubChem BioAssay)
